# Experimental data published in PubChem BioAssay (NCI).
# Where “and” joins values, the source holds several entries; their conditions need not be identical. Equal entries are not always repeated. The panel holds about 83,000 compounds, 20% with a hit somewhere; the sample as a whole holds those more often.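 For each line, cells grew in 96-well plates with the test compound present at a single concentration for 48 hours.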 Values without a mark were called inactive. Calls of active or inactive are those of the source. How the source made its calls: active means growth percent below 10; inactive means the rest.
# Tested on: MDA-MB-468 breast
# Test: NCI-60 one-dose screen, 48 h (100 = growth as untreated, 0 = no growth, -100 = all killed)
# Details: 10 µM unless noted
row,SMILES,growth
1,COC12C=C/C(=C(/C(=O)OCCSc3ccnn3C)C(=O)CCCCCCCCC3(OC)C=C/C(=C(/C(=O)OCCSc4ccnn4C)C(=O)CCCCCCCC1)O3)O2,-6.23% (active)
2,Cc1ccc(N)c(S(=O)(=O)O)c1,82.6%
3,CS(=O)(=O)c1ccc2c(c1)c1c(n2C(=O)c2ccc(Cl)cc2)CCCC1,27.7%
4,Cc1nc(-c2ccccc2)cc2c(O)c(C(=O)N/N=C/Cc3ccccc3)[nH]c(=O)c12,111%
5,COc1cc(Cn2c(-c3ccccc3)c(Cl)c3c2-c2oncc2CC3)cc(OC)c1,114%
6,COc1ccc(CNc2nccnn2)cc1,88%
7,NC(=S)N/N=C/C(=O)O,37.7%
8,c1cc(OCCN2CCCCCC2)ccc1CNc1ccc2nc(CCC3CCCCC3)[nH]c2c1,58.2%
9,O=C(O)Cc1ccccn1,101%
10,CO[C@H]1CC(c2ccc[nH]2)=N[C@]12O[C@@H](C)C[C@@H]1CCCCCCCc3ccc([nH]3)[C@H]12,1.37% (active)
11,Cc1cc(OCCO)cc(C)c1Cl,124%
12,Cc1cccc2c(N)c3ccccc3nc12,-60.5% (active)
13,CC1(C)OC2COC3(C(=O)O)OC(C)(C)OC3C2O1 (centres undefined),93.6%
14,COc1cc2c(c(OC)c1OC)-c1ccc(OC)c(=O)cc1[C@@H](NC(C)=O)CC2,-8.64% (active) and -2.19% (active)
15,C#CC[C@@H]1C[C@]2(C)[C@H]3CC=C4[C@H]5CC(C)(C)CC[C@]5(C(=O)NCCCCN)CC[C@@]4(C)[C@]3(C)CC[C@H]2C(C)(C)[C@H]1OC(C)=O,-39.7% (active)
16,CC(C)OP(=O)(CCC(=O)c1c[nH]c2ccccc12)OC(C)C,107%
17,C[C@@H]1CN(c2cnc(C(=O)Nc3cc(F)cc4cccnc34)cn2)C[C@H](C)N1,3.8% (active)
18,Nc1nc(SCC#CCCl)c2[nH]cnc2n1,-6.97% (active)
19,CC(=O)O[C@H]1CC[C@]2(C)[C@H]3C(=O)C=C4[C@@H]5C[C@](C)(C(=O)N6CCCNCC6)CC[C@]5(C)CC[C@@]4(C)[C@]3(C)CC[C@H]2C1(C)C,-85.2% (active)
20,CN(CCCN(C)CCC1CCCCC1)CCC1CCCCC1,-76.1% (active)
21,CC1(C)COC(=S)N1,99.5%
22,C(=C(\C1=NCCN1)n1ccc2ccccc21)/c1ccccc1,96.5%
23,OC(c1cc2c(Cl)cc(Cl)cc2c2cc(C(F)(F)F)ccc12)C1CCCCN1 (centres undefined),-89.1% (active)
24,CC(=O)C1CCC(C)=CC1=O (centres undefined),116%
